Source: PubChem BioAssay (several laboratories)
NR3A LBD binder – NR3A (human) ligand-binding domain modulation. NR3A LBD differential scanning fluorimetry, Tm shift; 0% = protein alone, 100% = glycine-bound protein. Tm shift relative to glycine control, % at 25 µM. 340,000 compounds, 2.5% hits. AID 1259313;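 active = melting temperature shift of at least 10% of the positive control shift, at one fixed dose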
Beta cell apopt – blocks beta cell apoptosis; protection from apoptosis, % (concentration not given with the values); 300,000 compounds, 0.8% hits; AID 435005; INS-1E cytokine-induced death, ATP luminescence, 48 h; percent of positive-control rescue, neutral wells zero;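 active = Every replicate reaches about 75%, or at least half do and their mean reaches it too, limit read from the data; inconclusive = At least half of replicates reach the limit but their mean does not; inactive = Under half of replicates reach the limit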;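 also: higher means more ATP so stronger rescue from cytokine killing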
Gli-Sufu antag – Gli-Sufu pathway antagonism; Sufu-KO-LIGHT fibroblasts, Gli luciferase reporter luminescence; inhibition, % at 5 µM; 340,000 compounds, 0.74% hits; AID 588413;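 active = inhibition above about 55%, limit read from the data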
CSC inhib – cancer stem cell inhibition. cancer stem cell-like cells viability, luminescence. inhibition, % at 7.5 µM. 300,000 compounds, 1.1% hits; in the data active = inhibition above about 75%; inconclusive = no clear call, values can overlap the other calls; tested in HMLE shEcad cells
Mdm2 MdmX PPI – inhibitors of human Mdm2/MdmX interaction; O15151+Q00987; SaOS-2 split-luciferase Mdm2/MdmX complementation, luminescence; inhibition, % at 8 µM; 330,000 compounds, 3% hits; AID 485346;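 active = inhibition of at least 50% at 8 µM in the primary screen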
MPTP inh – inhibitors of mitochondrial permeability transition pore; isolated mouse mitochondria, Ca2+ swelling absorbance, 30 min; inhibition, % at 10 µM; 360,000 compounds, 1.4% hits;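 active = inhibition of 50% or more, scaled per plate between neutral and stimulator controls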
Mdm2 MdmX conf – confirmation of human Mdm2/MdmX interaction inhibitors | shares compounds with Mdm2 MdmX PPI | Mdm2-MdmX binding, luminescent assay | inhibition, % at 8 µM | 10,000 compounds, 55% hits; in the data active = inhibition above about 40%
Full FLuc ctr – counter-screen for Mdm2/MdmX inhibitors: full-length luciferase; shares compounds with Mdm2 MdmX PPI; SaOS-2 full-length luciferase counterscreen, luminescence; inhibition, % at 8 µM; 6,200 compounds, 77% hits; AID 504607;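 active = mean inhibition at 8 µM reaching about 37%, which flags the compound as non-specific, limit read from the data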;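 also: p53-null SaOS-2 cells with luciferase driven by a doxycycline-inducible promoter; compound on cells about two nights before reading with doxycycline added after day one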
Gli antag conf – confirmation of Gli-SUFU pathway antagonists. shares compounds with Gli-Sufu antag. Sufu-KO-LIGHT cells, Gli luciferase reporter, luminescence. inhibition, % at 5 µM. 2,500 compounds, 40% hits;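 active = mean inhibition at 5 µM reaching about 45%, limit read from the data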
Gli cytotox – counter-screen for Gli-SUFU antagonists: cytotoxicity | 2,500 compounds, 32% hits | shares compounds with Gli-Sufu antag | Sufu-KO-LIGHT cells cytotoxicity, ATP luminescence | cytotoxicity, % at 5 µM | AID 651994;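 active = mean cytotoxicity at 5 µM above about 25%, limit read from the data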;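 also: cells exposed to compound overnight for roughly 16 to 18 hours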
Wnt3a cs – counter-screen for Gli-SUFU antagonists: Wnt3a reporter inhibition | shares compounds with Gli-Sufu antag | Wnt-LIGHT cells, Wnt3a-driven luciferase reporter, luminescence | inhibition, % at 6.25 µM | 2,500 compounds, 20% hits | AID 651995;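 active = mean inhibition above about 25%, limit read from the data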
MPTP counter – mitochondrial membrane potential, counter-screen; shares compounds with MPTP inh; isolated mitochondria, Rhodamine 123 fluorescence; inhibition, % at 10 µM; 5,000 compounds, 78% hits; AID 624504; in the data active = inhibition above about 22%
MPTP swell DR – dose response confirmation of mitochondrial permeability transition pore inhibitors | AID 651561 | isolated mitochondria swelling, absorbance | IC50, µM | shares compounds with MPTP inh | 780 compounds, 58% hits; in the data active = IC50 below about 20 µM
MPTP counter DR – MPTP inhibitor counter-screen activity, dose response. AID 651564. isolated mitochondria counterscreen, fluorescence read-out. shares compounds with MPTP inh. 780 compounds, 49% hits. IC50, µM; in the data active = IC50 below about 80 µM
Each line names hits and unclear results; the compound was inactive in the other large screens (follow-up assays come after a bar, where shown); ! = not confirmed by another sample. A selection: hits, their analogues and other compounds. The true share with any hit is near 6.6%.

CCCCCCc1cc2cc(C(=O)Nc3ccc(OC)cc3)c(=O)oc2cc1O	Mdm2 MdmX PPI 100, MPTP inh 78 | Mdm2 MdmX conf inactive | MPTP counter inactive | MPTP swell DR 1.1 | MPTP counter DR <2.5
Cc1ccc(Cl)cc1N1CCN(C(=O)c2cc3c(=O)[nH]c4ccccc4c3n2C)CC1	Mdm2 MdmX PPI 71, MPTP inh 57 | Mdm2 MdmX conf 91 | Full FLuc ctr 79 | MPTP counter inactive | MPTP swell DR inactive | MPTP counter DR inactive
N#Cc1ccc(OCC(=O)Nc2ccccc2NS(=O)(=O)c2cccs2)cc1	none | Gli antag conf inactive | Gli cytotox inactive | Wnt3a cs inactive
O=C(CCC1CCN(C(=O)Cc2c(F)cccc2F)CC1)NC1CC1	none
Cc1ccc(S(=O)(=O)N2CCC(C(=O)N/N=C/c3cccn3C)CC2)cc1	none
Cc1ccc(S(=O)(=O)NCCC(=O)Nc2nnc(C3CC3)s2)cc1C	none
Cc1ccc(NC(=O)Nc2nnc(-c3ccncc3)s2)cc1C	Mdm2 MdmX PPI 93.9, MPTP inh 86.6 (no result: Beta cell apopt) | Mdm2 MdmX conf 55.6 | Full FLuc ctr inactive | MPTP counter 78.8
CCOc1ccc(-n2c(-c3ccc(Br)cc3)c[n+]3c2CCCCC3)cc1	Beta cell apopt 118, Gli-Sufu antag 86 | Gli antag conf 88 | Gli cytotox 46 | Wnt3a cs inactive
CCCc1cc(=O)oc2cc(C)cc(OCC(=O)NCc3cccnc3)c12	none
Cc1ccc(-n2ncc3c(N4CCN(c5ccccc5)CC4)ncnc32)c(C)c1	Mdm2 MdmX PPI 70.2, MPTP inh 51.4 (no result: Beta cell apopt) | Mdm2 MdmX conf 69.5 | Full FLuc ctr 64.0 | MPTP counter 33.5
Cc1cc(NC(=O)CSc2nc(-c3ccc(Cl)cc3)cs2)no1	none
O=C(c1ccc2c(c1)OCO2)N1CCN(S(=O)(=O)c2ccc(Br)cc2Cl)CC1	none (no result: CSC inhib)
Cc1cc(OC(F)F)ccc1NC(=O)Nc1ccc([N+](=O)[O-])cc1	Mdm2 MdmX PPI 96, MPTP inh 99 | Mdm2 MdmX conf 86 | Full FLuc ctr 47 | MPTP counter 86
N#C/C(=N\Nc1ccc(Cl)cc1)C(=O)c1ccccc1	Beta cell apopt 98.8, Mdm2 MdmX PPI 83.8, MPTP inh 95.9 | Mdm2 MdmX conf 55.5 | Full FLuc ctr 43.8 | MPTP counter 82.9
O=C(Nc1ccc(F)cc1)Nc1nnc(-c2ccncc2)s1	Mdm2 MdmX PPI 69.5, MPTP inh 90.7 | Mdm2 MdmX conf inactive | MPTP counter 89.0
CC1CCN(CCCn2c(SCC(=O)Nc3ccccc3Cl)nc3ccccc3c2=O)CC1	none
CSc1nc(Oc2ccc3ccccc3c2)c2ccccc2n1	Mdm2 MdmX PPI 55.4, MPTP inh 80.2 | Mdm2 MdmX conf inactive | MPTP counter inactive | MPTP swell DR 9.44 | MPTP counter DR inactive
O=C(Nc1cccc(Cl)c1)Nc1nnc(-c2ccncc2)s1	NR3A LBD binder 27.4, Beta cell apopt 99.6, Gli-Sufu antag 56.9, Mdm2 MdmX PPI 100.0, MPTP inh 101.4 | Mdm2 MdmX conf 98.2 | Full FLuc ctr 56.4 | Gli antag conf 60.9 | Gli cytotox inactive | Wnt3a cs 68.9 | MPTP counter 55.1
COc1cccc(N2CCN(C(=O)Nc3ccccc3Cl)CC2)c1	none
O=C(N/N=C/c1c(O)ccc2ccccc12)c1ccc[n+](CCO)c1	none
N#Cc1ccccc1S(=O)(=O)N1CCN(C(=O)c2cc3c(s2)CCC3)CC1	none (no result: Beta cell apopt, CSC inhib)
COC(=O)c1ccc(NC(=O)Nc2ccc([N+](=O)[O-])cc2)cc1	NR3A LBD binder 34.0, Mdm2 MdmX PPI 58.8, MPTP inh 94.5 | Mdm2 MdmX conf 43.1 | Full FLuc ctr 84.9 | MPTP counter 84.9
C/C(=C\C(=O)c1ccc(Br)cc1)NNC(=O)c1ccccc1	none (no result: Beta cell apopt) | Gli antag conf inactive | Gli cytotox inactive | Wnt3a cs inactive
CN(CC(=O)NCc1ccco1)CC(=O)Nc1c(Cl)cccc1Cl	none
Cc1ccc(/C=N/NC(=O)Cn2nccc2C)o1	Gli-Sufu antag 60 | Gli antag conf inactive | Gli cytotox inactive | Wnt3a cs inactive
COc1cccc(C2(CSc3nnc(-c4cc(OC)c(OC)c(OC)c4)o3)OCCO2)c1	none
CC(C)CN(Cc1cc(=O)oc2cc(-c3ccccc3)c(O)cc12)CC(C)C	CSC inhib 109.4, Mdm2 MdmX PPI 79.9, MPTP inh 92.6 | Mdm2 MdmX conf inactive | MPTP counter 84.7
CS(=O)(=O)c1ccc2nc(NC(=O)Nc3cccc(Cl)c3)sc2c1	NR3A LBD binder 22.0, Mdm2 MdmX PPI 91.7, MPTP inh 88.6 (no result: Gli-Sufu antag) | Mdm2 MdmX conf 64.2 | Full FLuc ctr 76.8 | MPTP counter 59.5
COc1ccccc1C(=O)O/N=C(\N)c1ccc(Cl)cc1	none
CCOc1cc(CNCc2ccccc2)ccc1OCc1ccc(Cl)cc1	Mdm2 MdmX PPI 55.0, MPTP inh 67.7 | Mdm2 MdmX conf inactive | MPTP counter 73.2
COc1ccc(C(NC(=O)C2CCCCC2)c2c(O)ccc3ccccc23)cc1 (centres undefined)	Mdm2 MdmX PPI 52.6, MPTP inh 81.0 | Mdm2 MdmX conf inactive | MPTP counter 69.4
CC(C)Oc1ccccc1C1CC(=O)Nc2cc3c(cc21)OCCO3 (centres undefined)	none | Gli antag conf 60 | Gli cytotox 59 | Wnt3a cs inactive
CC(c1ccccc1)N1C(=O)/C(=C/c2ccncc2)SC1=S (centres undefined)	CSC inhib 85.4, Mdm2 MdmX PPI 67.2, MPTP inh 69.7 (no result: Beta cell apopt) | Mdm2 MdmX conf inactive | MPTP counter 29.2
